In PubChem BioAssay (EPA / NIEHS):
Where “and” joins values, the source holds several entries; their conditions need not be identical. Equal values may be shown once. Records with an inconclusive call do not appear. Calls of active or inactive are those of the source. The calls were made as follows: active = hit-call score of the fitted dose curve at least 0.9, where 1 is the maximum; inconclusive = response in the unintended direction; inactive = score below 0.9.

Tests used:
[1] = molecular target: Cellular tumor antigen p53 (Homo sapiens) (UniProt P04637); assay: TOX21_p53_BLA_p2_ratio: Tox21 HCT-116 p53 Agonism Beta-lactamase Assay, Ratio, Phase 2 (AID 2283592)
Outline: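 DMSO-normalized, positive-direction endpoint derived from the 460 nm/530 nm FRET ratio in HCT116 p53 beta-lactamase reporter cells exposed 16 h at 37C and loaded with CCF4-AM for 2 h.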

[2] = TOX21_p53_BLA_p3_viability: Viability Assessment in the Tox21 HCT-116 p53 Agonism Beta-lactamase Assay, Phase 3 (AID 2283593);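 also: cells exposed to compound for 16 h before reading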
Outline: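 HCT116 cells, 4000/well, dosed 5 h after plating by pin transfer (217-fold dilution from DMSO stock) and incubated 16 h at 37C, 5% CO2. Viability read as ATP luminescence with CellTiter-Glo after 30 min at room temperature.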

[3] = molecular target: Cellular tumor antigen p53 (Homo sapiens) (UniProt P04637); assay: TOX21_p53_BLA_p3_ratio: Tox21 HCT-116 p53 Agonism Beta-lactamase Assay, Ratio, Phase 3 (AID 2283596)
Outline: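 Cells were seeded at 4000/well, rested 5 h at 37C, then dosed with DMSO compound solutions (217-fold dilution) for 16 h. CCF4-AM substrate was loaded for 2 h at room temperature, and the 460/530 nm emission ratio was fitted for gain of signal versus DMSO.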

[4] = TOX21_p53_BLA_p4_viability: Viability Assessment in the Tox21 HCT-116 p53 Agonism Beta-lactamase Assay, Phase 4 (AID 2283597);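 also: hits lower the luminescence signal meaning cytotoxicity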
Outline: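 In this multiplexed secondary endpoint, HCT116 cells (4000 per well, compound at 5 h, 16 h treatment) received CellTiter-Glo after the beta-lactamase read. Luminescence after 30 min RT reflects ATP, and falling signal marks cytotoxicity.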

[5] = molecular target: Cellular tumor antigen p53 (Homo sapiens) (UniProt P04637); assay: TOX21_p53_BLA_p5_ratio: Tox21 HCT-116 p53 Agonism Beta-lactamase Assay, Ratio, Phase 5 (AID 2283599)
Outline: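 HCT-116 p53-bla cells (4000/well) plated 5 h, dosed with compound (217-fold DMSO dilution) for 16 h at 37 C; CCF4-AM substrate 2 h at room temperature. Activity is the 460/530 nm emission ratio (405 nm excitation), fitted in gain-of-signal direction versus DMSO.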

[6] = TOX21_p53_BLA_p5_viability: Viability Assessment in the Tox21 HCT-116 p53 Agonism Beta-lactamase Assay, Phase 5 (AID 2283600)
Outline: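 Here cell health was gauged by ATP levels in wells holding 4000 cells, each treated 16 h with DMSO-delivered compounds at 217-fold dilution; reduced luminescence marked toxicity.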

[7] = molecular target: Cellular tumor antigen p53 (Homo sapiens) (UniProt P04637); assay: TOX21_p53_BLA_p4_ratio: Tox21 HCT-116 p53 Agonism Beta-lactamase Assay, Ratio, Phase 4 (AID 2283601)
Outline: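 HCT-116 p53 beta-lactamase reporter cells (4000/well) preincubated 5 h, then compound (217-fold dilution of DMSO stock) for 16 h at 37C. CCF4-AM substrate added 2 h at room temperature; 460/530 nm emission ratio fitted upward versus DMSO.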

[8] = Tanguay_ZF_120hpf_MORT_legacy: (Legacy) Oregon State University Tanguay Lab 120 Hour Post-fertilization zebrafish Assay for Mortality (AID 2283633);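 as to AC50: fitted as increase in binary mortality versus DMSO negative control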
Outline: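 Single dechorionated Tropical 5D embryos were held with test chemical (0.64% DMSO final) from 6 to 120 hpf at 28C under foil. Deaths at 24 or 120 hpf were recorded as binary calls, analysed for increase over DMSO controls.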

[9] = Tanguay_ZF_120hpf_YSE_legacy: (Legacy) Oregon State University Tanguay Lab 120 Hour Post-fertilization zebrafish Assay for Yolk Sac Edema (AID 2283634)
Outline: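 Single dechorionated embryos were held in sealed plates at 28C with test chemical (0.64% DMSO final) from 6 hpf until 120 hpf. Edema of the yolk sac was then recorded as a binary endpoint; non-mortality endpoints were skipped for dead embryos.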

[10] = Tanguay_ZF_120hpf_AXIS_legacy: (Legacy) Oregon State University Tanguay Lab 120 Hour Post-fertilization zebrafish Assay for Body Axis Malformation (AID 2283635)
Outline: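 Each dechorionated embryo was exposed alone from 6 hpf, with DMSO at 0.64% (vol/vol) and trimethyltin chloride 5 uM as positive control. Axis malformation was recorded at 120 hpf unless the embryo had died.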

Measured: AC50

Cellular tumor antigen p53 (Homo sapiens), sequence (P04637 whole entry, looked up): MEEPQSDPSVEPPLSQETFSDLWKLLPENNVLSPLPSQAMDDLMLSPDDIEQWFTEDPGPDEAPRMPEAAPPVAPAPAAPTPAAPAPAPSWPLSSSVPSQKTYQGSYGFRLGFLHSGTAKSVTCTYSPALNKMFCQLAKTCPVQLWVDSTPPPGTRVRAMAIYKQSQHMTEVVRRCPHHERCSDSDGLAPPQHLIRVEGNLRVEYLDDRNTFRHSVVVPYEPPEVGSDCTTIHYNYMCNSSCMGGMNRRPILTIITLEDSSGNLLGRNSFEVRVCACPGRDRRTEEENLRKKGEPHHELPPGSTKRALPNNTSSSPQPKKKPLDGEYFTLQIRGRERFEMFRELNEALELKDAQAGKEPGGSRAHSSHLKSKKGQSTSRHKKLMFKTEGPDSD

C=CC#N
inactive: [1] | [2] | [3] | [4] | [5] | [6] | [7]

COc1ccccc1OC
inactive: [1] | [2] | [3] | [4] | [5] | [7]

CC(C)c1ccc(CO)cc1
inactive: [1] | [2] | [3] | [4] | [5] | [6] | [7]

CC(C)(c1ccccc1)c1ccc(O)c(C(C)(C)c2ccccc2)c1
inactive: [8] | [9]
active: [1] 43.2 µM and 46.9 µM | [2] 40.5 µM and 53.8 µM | [3] 80.6 µM and 83.7 µM | [4] 12.1 µM and 16.6 µM | [5] 73.6 µM and 51.9 µM | [6] 39.1 µM and 24.3 µM | [7] 37.5 µM and 29 µM

COP(=S)(OC)Oc1ccc(S(=O)(=O)N(C)C)cc1
inactive: [1] | [2] | [3] | [4] | [5] | [6] | [7]

C=C(C)C(=O)[O][Sn]([CH2]CCC)([CH2]CCC)[CH2]CCC
inactive: [9] | [10]
active: [1] 41.1 µM | [2] 1.18 µM | [3] 17.5 µM | [4] 1.5 µM | [5] 35.9 µM | [6] 1.74 µM | [7] 28.7 µM | [8] 1.77 µM

ClCC(Cl)CCl
inactive: [1] | [2] | [3] | [4] | [5] | [6] | [7] | [8] | [10]

NNC(=S)NN
inactive: [1] | [2] | [3] | [4] | [5] | [7]

C[C@]12CCC(=O)C[C@@H]1CC[C@@H]1[C@@H]2CC[C@]2(C)[C@@H](O)CC[C@@H]12
inactive: [1] | [2] | [3] | [4] | [5] | [6] | [7] | [8] | [9] | [10]

CC(=O)[O][Hg][c]1ccccc1
active: [1] 4.84 µM and 12.5 µM and 8.1 µM | [2] 254 nM and 422 nM and 682 nM | [3] 1.46 µM and 1.07 µM and 1.23 µM | [4] 3.63 µM and 4.05 µM and 3.54 µM | [5] 2.9 µM and 2.82 µM and 4.64 µM | [6] 1.5 µM and 1.56 µM and 2.25 µM | [7] 7.28 µM and 2.97 µM and 7.86 µM | [8] 0.179 µM
inactive: [9] | [10]

CCCCOCCOC(C)=O
inactive: [1] | [2] | [3] | [4] | [5] | [7]

Oc1ccc(-c2ccccc2)cc1
inactive: [1] | [2] | [3] | [4] | [5] | [6] | [7]

c1ccc(N=NNc2ccccc2)cc1
inactive: [1] | [2] | [3] | [4] | [5] | [6] | [7]

CC12CC1(C)C(=O)N(c1cc(Cl)cc(Cl)c1)C2=O (configuration not stated)
inactive: [1] | [2] | [3] | [4] | [5] | [6] | [7] | [8] | [9] | [10]

COP(=S)(OC)Oc1ccc(Sc2ccc(OP(=S)(OC)OC)cc2)cc1
inactive: [1] | [2] | [3] | [4] | [5] | [6] | [7]

O=[N+]([O-])c1c(Cl)c(Cl)cc(Cl)c1Cl
inactive: [1] | [2] | [3] | [4] | [5] | [6] | [7]

Cc1ccccc1N
inactive: [1] | [2] | [3] | [4] | [5] | [6] | [7] | [8] | [9]

CCOC(=O)/C=C(C)/C=C/C[C@@H](C)CCCC(C)C
active: [2] 58.3 µM
inactive: [1] | [3] | [4] | [5] | [6] | [7]

CCC(C)(C)c1ccc(O)c(C(C)(C)CC)c1
inactive: [8] | [9] | [10]
active: [1] 72.7 µM and 66.4 µM | [2] 52.9 µM and 64 µM | [3] 79.3 µM and 85.5 µM | [4] 23 µM and 53.5 µM | [5] 22.9 µM and 70.8 µM | [6] 22.2 µM and 45.7 µM | [7] 54.3 µM

CC(C)(C)c1cc(O)ccc1O
active: [8] 32 µM
inactive: [1] | [2] | [3] | [4] | [5] | [6] | [7] | [9] | [10]

CCCCCCCCc1ccc(O)cc1
inactive: [1] | [2] | [3] | [4] | [5] | [6] | [7] | [8] | [9] | [10]

O=C/C=C/c1ccccc1
inactive: [1] | [2] | [3] | [4] | [5] | [6] | [7]

O=S(=O)(c1ccc(Cl)cc1)c1ccc(Cl)cc1
inactive: [1] | [2] | [3] | [4] | [5] | [6] | [7]

O=C(Nc1ccc2[nH]ccc2c1)c1cc2cc(F)ccc2n1Cc1cccc(F)c1
active: [1] 59.4 µM | [3] 86.7 µM | [4] 46.1 µM | [5] 83.2 µM | [7] 42.2 µM
inactive: [2] | [6] | [8] | [9] | [10]

ClC1(Cl)C2(Cl)C3(Cl)C4(Cl)C(Cl)(Cl)C5(Cl)C3(Cl)C1(Cl)C5(Cl)C24Cl (configuration not stated)
inactive: [1] | [2] | [4] | [6] | [7] | [8] | [9] | [10]

BrCCBr
inactive: [1] | [2] | [3] | [6] | [7]

COc1cc(OC)nc(NC(=O)NS(=O)(=O)c2ncccc2C(=O)N(C)C)n1
inactive: [1] | [3] | [4] | [5] | [6] | [7]

Cc1ccccc1C(=O)Nc1cccc(OC(C)C)c1
inactive: [1] | [2] | [4] | [5] | [6] | [7]

CC(C)OC(=O)Nc1ccccc1
inactive: [1] | [2] | [3] | [5] | [7]

c1cc[c]([Hg][c]2ccccc2)cc1
inactive: [3] | [5]
active: [1] 15.2 µM | [4] 79.3 µM

O=[N+]([O-])c1ccc2c3c(cccc13)CC2
inactive: [1] | [2] | [3] | [5] | [7]

CC(C)(OO)c1ccccc1
inactive: [1] | [2] | [3] | [5] | [7] | [8] | [9] | [10]

COP(=S)(OC)Oc1cc(Cl)c(Br)cc1Cl
inactive: [2] | [4] | [5]
active: [1] 70.1 µM | [3] 46.8 µM | [7] 79.6 µM

CCOP(=S)(OCC)Oc1nc(Cl)c(Cl)cc1Cl
inactive: [1] | [2] | [3] | [4] | [5] | [7] | [8] | [9] | [10]
